Consider 29 compounds from PubChem BioAssay (EPA / NIEHS).

The AC50 is the concentration giving half of the maximal activity seen.

Results filed as inconclusive are left out. Active and inactive are the calls of the source. How the source made its calls, unless noted: active means hit-call score of the fitted dose curve at least 0.9, where 1 is the maximum; inactive means score below 0.9.

Read-out in test [1]: Monokine induced gamma interferon (MIG), CXCL9 (gene 4283)
Nature of the test: BSK_3C_MIG: BioMAP Diversity Plus: 3C Assay for Monokine induced gamma interferon (MIG) Biomarker Activity (AID 2283021).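 On AC50: MIG protein level measured by immunoassay in the treated endothelial cultures.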 As to conditions: primary human endothelial cells (HUVEC); actives raise or lower the signal. In short, it runs like this: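 ELISA measurement of MIG in human umbilical vein endothelial cells 24 h after treatment. Cytotoxicity tracked by SRB staining in parallel cultures; gain or loss of signal fitted relative to DMSO.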

Test [2] has as its target human Vitamin D Receptor (VDR), VDR (gene 7421) (UniProt P11473). In words: ATG_VDR_TRANS: Attagene TRANS-FACTORIAL HepG2 Assay for human Vitamin D Receptor (VDR) (AID 2283022; active means hit-call score of the fitted dose curve at least 0.9, where 1 is the maximum). In short, it runs like this:
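Transactivation by an exogenous VDR-Gal4 chimera in transiently transfected HepG2 cells was measured as reporter transcript level 24 hours after chemical treatment. RT-PCR products were analysed by capillary electrophoresis and fitted in the positive direction relative to DMSO.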

A short description of test [3]: BSK_3C_SRB: Viability Assessment in the BioMAP Diversity Plus: 3C Assay (AID 2283023).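 Further: fitted both ways against DMSO so a hit may be signal rise or drop.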 Conditions: primary human endothelial cells (HUVEC). In short, it runs like this: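 Cytotoxicity readout in parallel HUVEC 3C cultures: after 24 h compound exposure, cells fixed with 10% TCA, stained with 0.1% SRB and read at 560 nm. Gain or loss relative to DMSO fitted.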
Read-out in test [4]: Matrix Metallopeptidase 1 (MMP1), MMP1 (gene 4312)
In words: BSK_BE3C_MMP1: BioMAP Diversity Plus: BE3C Assay for Matrix Metallopeptidase 1 (MMP1) Biomarker Activity (AID 2283024). As to conditions: primary human bronchial epithelial cells; actives raise or lower the signal. The method, boiled down: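 ELISA measurement of MMP-1 after 24 h compound exposure of primary human bronchial epithelial cells. Changes in either direction fitted relative to DMSO; parallel SRB staining checked overt cytotoxicity.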

The nature of test [5]: BSK_3C_Vis: BioMAP Diversity Plus: 3C Assay for Morphology Visualization (AID 2283025).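 Further: fitted both ways so gain or loss versus DMSO counts.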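 On AC50: light microscopy image of cell morphology used as background control.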 Conditions: primary human endothelial cells (HUVEC). In short, it runs like this: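 Light-microscopy visualization of HUVEC cultures at 24 h post-treatment, with DMSO as baseline for bidirectional fitting.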
Read-out in test [6]: Pselectin, SELP (gene 6403)
In words: BSK_4H_Pselectin: BioMAP Diversity Plus: 4H Assay for Pselectin Biomarker Activity (AID 2283026). As to conditions: primary human endothelial cells (HUVEC); actives raise or lower the signal. In short, it runs like this:
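ELISA of surface P-selectin on HUVEC, 24 h after dosing, with parallel SRB staining (0.1% after 10% TCA fixation, 560 nm) for overt cytotoxicity. Activity fitted in both directions relative to DMSO.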

Test [7] is described as follows: BSK_4H_SRB: Viability Assessment in the BioMAP Diversity Plus: 4H Assay (AID 2283027).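 Further: cells exposed to compound for 24 h before staining.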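 On AC50: curves fitted both ways versus DMSO so AC50 may be loss or gain.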 Conditions: primary human endothelial cells (HUVEC). In short, it runs like this: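 Cytotoxicity read-out in primary human endothelial cells: after 24 h compound exposure, cells were TCA-fixed (10%), stained with 0.1% SRB and absorbance taken at 560 nm. Values fitted in both directions relative to DMSO.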

Read-out in test [8]: Thrombomodulin, THBD (gene 7056)
Nature of the test: BSK_3C_Thrombomodulin: BioMAP Diversity Plus: 3C Assay for Thrombomodulin Biomarker Activity (AID 2283029). Conditions: primary human endothelial cells (HUVEC); actives raise or lower the signal. The method, boiled down: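 ELISA measurement of thrombomodulin on HUVEC surface 24 h after chemical dosing; activity fitted in both directions relative to DMSO vehicle.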

Read-out in test [9]: Urokinase-type plasminogen activator receptor (uPAR), PLAUR (gene 5329)
Nature of the test: BSK_4H_uPAR: BioMAP Diversity Plus: 4H Assay for Urokinase-type plasminogen activator receptor (uPAR) Biomarker Activity (AID 2283030). Conditions: primary human endothelial cells (HUVEC); actives raise or lower the signal. The method, boiled down:
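uPAR level read by ELISA on HUVEC cultures (BioMAP 4H) 24 h post-dosing, analyzed for gain or loss relative to DMSO. Parallel SRB staining assessed overt cytotoxicity.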

Test [10] can be described thus: BSK_BE3C_SRB: Viability Assessment in the BioMAP Diversity Plus: BE3C Assay (AID 2283028).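 On AC50: fitted both ways so AC50 may mark signal gain or loss versus DMSO.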 As to conditions: primary human bronchial epithelial cells. The method, boiled down:
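Cytotoxicity read-out: SRB (0.1%) staining of TCA-fixed (10%) human lung bronchial epithelial cells, absorbance 560 nm, 24 h post-dosing. Curves fitted both directions relative to DMSO.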

Chain of human Vitamin D Receptor (VDR), VDR (gene 7421) (P11473 whole entry, looked up, the tested form may be a part): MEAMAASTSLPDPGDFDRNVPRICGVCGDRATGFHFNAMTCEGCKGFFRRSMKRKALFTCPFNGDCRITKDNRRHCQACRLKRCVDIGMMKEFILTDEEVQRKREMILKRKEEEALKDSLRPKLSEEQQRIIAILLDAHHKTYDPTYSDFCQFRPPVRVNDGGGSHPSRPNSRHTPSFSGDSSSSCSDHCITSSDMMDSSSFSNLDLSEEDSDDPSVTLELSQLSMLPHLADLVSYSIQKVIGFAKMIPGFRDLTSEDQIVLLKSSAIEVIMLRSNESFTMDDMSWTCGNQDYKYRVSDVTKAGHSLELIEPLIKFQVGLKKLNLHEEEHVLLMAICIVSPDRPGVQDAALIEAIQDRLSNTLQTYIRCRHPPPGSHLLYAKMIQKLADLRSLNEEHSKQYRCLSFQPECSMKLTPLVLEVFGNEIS

Regarding `CSCCC=O`, the outcome in test [1], in test [2], in test [3], in test [4], in test [5] and in test [6] was inactive. For the same compound, the result in test [7], in test [8] and in test [9] was inactive.
Consider `IC(I)I`, for which the outcome in [1], in test [3], in test [4], in test [5], in [6] and in test [7] was inactive. The result in [10], in [8] and in test [9] was inactive.
As to `c1ccc2cc(Nc3ccc(Nc4ccc5ccccc5c4)cc3)ccc2c1`, the result in [1], in [3], in test [4], in [6], in test [7] and in test [8] was inactive. For the same compound, the outcome in [9] was inactive. For the same compound, in [5], the AC50 was 8.8 µM (active).
In the case of `c1ccc(Oc2ccccc2)cc1`, the outcome in test [1], in [2], in test [4], in [8] and in test [9] was inactive. In addition, the concentration at half-maximal activity (AC50) in test [3] is 30 µM (active); in test [5], 37.8 µM (active); in test [6], 30.8 µM (active); in test [7] it was 31.3 µM (active).
For the compound `O=C1OC2(c3ccccc31)c1ccc(O)c(Br)c1Oc1c2ccc(O)c1Br`, the result in [1], in test [2], in [3], in test [4], in [7] and in [10] was inactive. In addition, the AC50 is 37.5 µM (active) in test [5], 20 µM (active) in test [6], 20 µM (active) in [8] and 20 µM (active) in test [9].
For the compound `CC(=O)Nc1ccc(C(=O)CCl)cc1`, the AC50 in [1] was 10.9 µM (active); in test [3], 9.52 µM (active); in [4], 13.2 µM (active); in test [5], 4.8 µM (active); in [6] it was 4.79 µM (active); in [7] it was 6.69 µM (active). Also, in test [9], the AC50 was 9.47 µM (active). Besides, the compound was classed as inactive in [2] and in test [8].
For the compound `C=CC(C)(O)CCC=C(C)C` (configuration not stated), the outcome in [1], in [2], in test [3], in test [4], in [6] and in [7] was inactive. Further, the outcome in test [10], in test [8] and in [9] was inactive.
Regarding `CCCCN(CCCC)C(=O)N(CCCC)CCCC`, the AC50 was 12.5 µM (active) in test [1]; 7.99 µM (active) in test [3]; 20 µM (active) in test [4]; 2.98 µM (active) in test [5]; 12.2 µM (active) in [6]; 8.59 µM (active) in test [7]. Besides, the AC50 in test [9] was 7.82 µM (active). The call in [2] and in test [8] was inactive.
As for `Cc1cc(CCC(=O)OCCOCCOCCOC(=O)CCc2cc(C)c(O)c(C(C)(C)C)c2)cc(C(C)(C)C)c1O`, the outcome in test [1], in test [4], in test [5], in test [6], in test [7] and in [8] was inactive. The result in test [9] was inactive. The AC50 in test [3] is 28.1 µM (active).
On to `CS(=O)(=O)c1ccc(C2=C(c3ccccc3)C(=O)OC2)cc1`, for which the outcome in test [1], in test [3], in test [4], in test [5], in test [6] and in [7] was inactive. Further, the result in [8] and in test [9] was inactive.
Consider `CC=Cc1ccc(OCC)c(O)c1`, for which the result in test [1], in [2], in [3], in test [4], in [5] and in test [6] was inactive. Further, the result in test [7], in test [8] and in test [9] was inactive.
For `COc1ccc(OC)c(N=Nc2c(O)ccc3ccccc23)c1`, the result in [1], in test [3], in test [4], in [7] and in test [9] was inactive. Besides, the figures for the concentration at half-maximal activity (AC50) in [5], in test [6] and in test [8] were 13 µM (active), 5.42 µM (active) and 9.48 µM (active), respectively.
Regarding `COc1ccc(CCN2CCC(Nc3nc4ccccc4n3Cc3ccc(F)cc3)CC2)cc1`, the result in [1], in test [2], in [4], in test [6] and in test [8] was inactive. Besides, the concentration at half-maximal activity (AC50) was 2.41 µM (active) in test [3], 0.743 µM (active) in test [5], 2.49 µM (active) in test [7] and 0.992 µM (active) in test [9].
Turning to `CCCCOC(=O)CCCCCCCC(=O)OCCCC`, the result in test [1], in test [2], in test [3], in [4], in [5] and in [6] was inactive. Besides, the result in test [7], in test [8] and in test [9] was inactive.
As to `CCCCCC(C=O)=Cc1ccccc1`, the result in [1] and in [8] was inactive. The AC50 was 33.1 µM (active) in test [3]; 0.096 µM (active) in test [4]; 37.8 µM (active) in [5]; 32.7 µM (active) in test [6]; 34.1 µM (active) in test [7]; 36.5 µM (active) in [9].
Regarding `COc1cc(Cl)c(OC)cc1N`, the outcome in test [1], in [2], in test [3], in test [4], in test [5] and in test [6] was inactive. Moreover, the result in [7], in test [8] and in test [9] was inactive.
With `CN(C)C(=S)SC(=S)N(C)C`, the outcome in test [1], in test [2], in test [4], in [6], in test [8] and in test [9] was inactive. For the same compound, the results for the AC50 in [3], in test [5] and in test [7] were 19.9 µM (active), 39.2 µM (active) and 19.9 µM (active), respectively.
For `CC(C)(C)CC(C)(C)c1ccc(OCCOCC[N+](C)(C)Cc2ccccc2)cc1`, the AC50 in test [1] was 8.17 µM (active); in test [3], 4.62 µM (active); in [4] it was 6.86 µM (active); in test [5], 9.69 µM (active); in test [6], 5 µM (active); in [7], 5.82 µM (active). The AC50 in [10] was 8.4 µM (active); in test [9] it was 4.64 µM (active). Besides, the outcome in test [2] and in [8] was inactive.
Regarding `CCCCCCCCCCCCCCCC(=O)OC/C=C(C)/C=C/C=C(C)/C=C/C1=C(C)CCCC1(C)C`, the outcome in [1], in test [4], in test [6], in [7] and in [9] was inactive. Moreover, the AC50 in test [3] was 29.5 µM (active); in [5], 38.9 µM (active); in test [8] it was 20 µM (active).
For `c1ccc(CN(Cc2ccccc2)Cc2ccccc2)cc1`, in test [2], the outcome was inactive.
On the same count and under the same terms, the same measure for `CC(O)C1CCCCC1` (configuration not stated): “inactive”; for `C=C[Si]1(C)O[Si](C)(C=C)O[Si](C)(C=C)O[Si](C)(C=C)O1` (configuration not stated): “inactive”.
In the case of `Cc1cc(=O)oc2cc(N(C)C)ccc12`, in test [2], the call was inactive.
For `CCOC(=O)CN`, the call in test [2] was inactive.
Take `CCCCCc1ccco1`: the result in test [2] was inactive.
On the same count and under the same terms, the same measure for `C[C@H](CCC(=O)NCC(=O)O)[C@H]1CC[C@H]2[C@@H]3[C@H](O)C[C@@H]4C[C@H](O)CC[C@]4(C)[C@H]3C[C@H](O)[C@]12C`: “inactive”; for `FC(F)(F)COCC(F)(F)F`: “inactive”; for `COc1ccc(N=Nc2cc(C)c(N=Nc3ccc(S(=O)(=O)O)cc3)cc2OC)cc1`: “inactive”.
`CCN(CCC#N)c1ccc(N=Nc2ccc([N+](=O)[O-])cc2)cc1`: in test [2], the compound was classed as inactive.
